# Reference: PubChem BioAssay AID623911 (Vanderbilt High Throughput Screening Facility, 2012)
# In all, about 2,100 compounds went through this assay and about 770 (37%) were called active.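 Rule for the calls: active = by-eye trace score of 1 for enhancers or -1 for inhibitors, so actives lie on both sides (some results past the limit were not filed as active); inactive = score 0, or 3 fluorescent, or 4 baseline rise.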 Some of the results follow.
# Molecular target: G protein-activated inward rectifier potassium channel 2 (Homo sapiens) + G protein-activated inward rectifier potassium channel 1 (Homo sapiens) (UniProt P48051+P48549)
# Test: GIRK1/2 thallium flux modulators, retest, confirmation, cell-based, HEK293 rmGlu8/hGIRK1/2, FluoZin-2 (AID 623911)
# Settings: HEK293 rmGlu8/hGIRK1/2, thallium flux FluoZin-2; actives lie on both sides; glutamate co-added at its EC20 level
# Sequence of G protein-activated inward rectifier potassium channel 2 (Homo sapiens) + G protein-activated inward rectifier potassium channel 1 (Homo sapiens) (P48051 whole entry, looked up): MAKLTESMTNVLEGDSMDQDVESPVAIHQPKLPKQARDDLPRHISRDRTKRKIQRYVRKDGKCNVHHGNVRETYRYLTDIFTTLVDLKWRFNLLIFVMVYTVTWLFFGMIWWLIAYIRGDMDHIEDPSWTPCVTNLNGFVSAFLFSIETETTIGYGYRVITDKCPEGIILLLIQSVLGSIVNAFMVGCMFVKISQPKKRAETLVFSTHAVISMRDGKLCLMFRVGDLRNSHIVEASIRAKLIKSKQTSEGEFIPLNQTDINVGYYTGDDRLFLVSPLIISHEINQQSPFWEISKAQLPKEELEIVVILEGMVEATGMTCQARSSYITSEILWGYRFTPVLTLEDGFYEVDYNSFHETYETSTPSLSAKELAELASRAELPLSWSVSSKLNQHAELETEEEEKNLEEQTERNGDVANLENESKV
# Sequence of G protein-activated inward rectifier potassium channel 2 (Homo sapiens) + G protein-activated inward rectifier potassium channel 1 (Homo sapiens) (P48549 whole entry, looked up): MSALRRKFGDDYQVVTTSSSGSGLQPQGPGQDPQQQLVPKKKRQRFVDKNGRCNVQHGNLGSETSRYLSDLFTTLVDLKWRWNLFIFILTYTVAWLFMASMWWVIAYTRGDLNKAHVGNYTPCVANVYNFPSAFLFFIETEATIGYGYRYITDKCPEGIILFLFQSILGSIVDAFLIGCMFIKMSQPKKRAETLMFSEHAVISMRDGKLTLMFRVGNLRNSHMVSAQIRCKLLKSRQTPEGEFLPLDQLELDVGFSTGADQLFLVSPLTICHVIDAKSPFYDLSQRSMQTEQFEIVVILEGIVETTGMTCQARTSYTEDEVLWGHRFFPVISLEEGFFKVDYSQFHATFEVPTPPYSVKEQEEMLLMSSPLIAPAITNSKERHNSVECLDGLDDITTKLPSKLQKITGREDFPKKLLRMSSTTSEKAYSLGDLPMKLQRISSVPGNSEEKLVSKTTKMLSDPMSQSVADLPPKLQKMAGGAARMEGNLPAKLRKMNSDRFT
row,SMILES,manual score
1,COc1ccccc1NC(=O)c1cc(C(=O)Nc2ccccc2OC)cc(N2C(=O)CCC2=O)c1,0 (inactive)
2,Cc1csc(NC(=O)C(Cc2ccccc2)n2cccc2)n1 (configuration not stated),0 (inactive)
3,O=C(Nc1ccc(F)c(F)c1)NC1CCCCC1,1 (active)
4,CCSc1nnc(NC(=O)CC)s1,0 (inactive)
5,CC(=O)Nc1ccc(Oc2ncccn2)cc1,0 (inactive)
6,COC(=O)C1=NN(c2ccccc2)C2C(=O)N(c3ccccc3OC)C(=O)C12 (configuration not stated),0 (inactive)
7,COC(=O)c1ccc(CSc2nc3c(c(=O)n2-c2ccc(F)cc2)SCC3)o1,0 (inactive)
8,O=C(NC(=S)Nc1cc(C(F)(F)F)ccc1Cl)c1ccccc1,0 (inactive)
9,CCCn1c(=N)n(CCOc2ccc(OC)cc2)c2ccccc21,-1 (active)
10,COc1cccc(NC(=O)COc2ccc(C)cc2)c1,0 (inactive)
11,CC1=C(C(=O)OCC2CCCO2)C(c2ccc(C)o2)C2=C(CC(c3ccc(F)cc3)CC2=O)N1 (configuration not stated),-1 (active)
12,Cn1cc(CCC(=O)NCc2ccc3c(c2)OCO3)c2ccccc21,0 (inactive)
13,CN(C)Cc1c(O)c(Cl)cc2c3c(c(=O)oc12)CCCC3,0 (inactive)
14,CCN(CC)CCN1C(=O)c2oc3ccccc3c(=O)c2C1c1ccc(F)cc1 (configuration not stated),0 (inactive)
15,Cc1ccc(NC(=O)Cc2c(Cl)cccc2Cl)cc1S(=O)(=O)N(C)C,1 (active)
16,O=C(NC(=S)N1CCCc2ccccc21)c1ccccc1,1 (active)
17,CC1(C)CC(=O)c2c(noc2-c2ccccc2)C1,0 (inactive)
18,Fc1ccc(NC(=S)NN=C2CCCCCC2)cc1,0 (inactive)
19,O=C(NC(=S)Nc1nc2c(ccc3ccccc32)s1)c1cccs1,0.5 (inactive)
20,CCCn1c(=O)c2ccccc2n2c(SCC(=O)N3CCc4ccccc4C3)nnc12,-1 (active)
21,CCN(CC)C(=S)SCC(=O)Nc1nc(=O)c2ccccc2s1,0 (inactive)
22,COc1ccc(-c2nnc(NC(=O)c3ccc(F)cc3)o2)cc1,1 (active)
23,S=c1[nH]nc(-c2ccco2)n1/N=C/c1cccc(Cl)c1Cl,0 (inactive)

row,SMILES,manual score
1,COC(=O)[C@H]1CCCN1C(=O)Nc1cccc(Oc2c(F)c(F)c(F)c(F)c2F)c1,0 (inactive)
2,CSCSC1=C(C#N)C(c2ccc(Cl)cc2)C(C(C)=O)=C(C)N1 (configuration not stated),0 (inactive)
3,CN(C)CCCOc1ccc(C(C)(C)c2ccccc2)cc1,0 (inactive)
4,Cn1c(SCC(=O)N2c3ccccc3CCc3ccccc32)nnc1-c1ccc(O)cc1,0 (inactive)
5,CN(c1ccc(OCC(=O)OCC(=O)Nc2ccccc2F)cc1)S(=O)(=O)c1cccs1,0 (inactive)
6,N=c1c2c(-c3ccccc3)c(-c3ccccc3)n(Cc3ccccc3)c2ncn1CCCO,-1 (active)
7,CN(C)S(=O)(=O)c1cccc(NC(=S)Nc2cc(Cl)cc(Cl)c2)c1,1 (active)
8,CC(C)CC(NS(=O)(=O)c1ccc2c(c1)oc(=O)n2C)C(=O)NC1CCCc2ccccc21 (configuration not stated),0 (inactive)
9,O=C(Cc1csc(Nc2nc(=S)[nH]c3ccccc23)n1)NCc1ccccc1Cl,0 (inactive)
10,CC(C)CN1C(=O)/C(=C/c2cccs2)NC1=S,1 (active)
11,CC1CCN(c2ccccc2NC(=S)NC(=O)c2ccco2)CC1,0 (inactive)
12,Cc1ccc(C(=O)NC2(C(F)(F)F)N=C3SCCN3C2=O)cc1 (configuration not stated),0 (inactive)
13,COc1ccccc1OCC(O)Cn1c(=N)n(Cc2ccccc2)c2ccccc21 (configuration not stated),-1 (active)
14,CCN1CCCC1CNC(=O)CSCc1nc(-c2ccccc2C)oc1C (configuration not stated),-1 (active)
15,O=C(NC(=S)N1CCN(c2ccc(Cl)cc2[N+](=O)[O-])CC1)c1cccs1,1 (active)
16,Cc1ccc(S(=O)(=O)N/N=C/c2ccc(OC3CSC3)cc2)cc1,0 (inactive)
17,Oc1ccc2ccccc2c1N=Nc1ccccn1,0 (inactive)
18,CCOc1ccc(-n2c(SCc3nc(-c4cccs4)no3)nnc2-c2ccncc2)cc1,0 (inactive)
19,CC(C)COn1c(=S)[nH]c2ccccc2c1=O,1 (active)
20,CCN(CC)CCn1c(NC(=O)c2ccc(Cl)cc2)nc2ccccc21,0 (inactive)
21,O=C(N/N=C(\c1ccccc1)c1cccnc1)C(O)(c1ccccc1)c1ccccc1,-1 (active)
22,CN1CCN(c2ccccc2NS(=O)(=O)c2ccc3c(c2)CCN3C(=O)C2CCC2)CC1,-1 (active)
23,Cc1ccc(C2c3c(oc4ccc(Cl)cc4c3=O)C(=O)N2CCCN2CCOCC2)o1 (configuration not stated),0.5 (inactive)

row,SMILES,manual score
1,Fc1cccc2sc(Nc3nc4cc5c(cc4s3)OCO5)nc12,0 (inactive)
2,CCCCn1c(CN(Cc2ccccc2)Cc2ccccc2)nc2c1c(=O)n(C)c(=O)n2C,-1 (active)
3,Cc1cc(C)c(-n2c(C)cc(/C=C3/NC(=O)NC3=O)c2C)c(C)c1,-1 (active)
4,CSc1nc(N2CCOCC2)c2c(c1C#N)CC(C)(C)OC2,-0.5 (inactive)
5,CCC1(c2ccc(Cl)cc2)NC(=S)N(c2ccccc2)N1 (configuration not stated),1 (active)
6,COc1ccc(C(=O)N2C(=S)NC(=O)/C2=C\c2ccc(C)cc2)cc1,0 (inactive)
7,Cc1cc(C(F)(F)F)c2c(=O)[nH]c(=O)n(Cc3ccccc3)c2n1,0 (inactive)
8,O=C(COc1ccc(Br)cc1Br)NC(=S)N1CCCc2ccccc21,0 (inactive)
9,CC(C)Oc1ccccc1C1Nc2ccccc2C(=O)N1c1ccc2c(c1)OCCO2 (configuration not stated),0 (inactive)
10,Cc1ccc(C)c(C(=O)c2c(C)nc3sccn23)c1,-1 (active)
11,Cc1ccccc1Cn1c(=N)n(CC(=O)c2ccco2)c2ccccc21,-1 (active)
12,COc1ccc(CCC(=O)NCc2cnn(C)c2)cc1,0 (inactive)
13,COc1cccc(NC(=O)Nc2cccs2)c1,1 (active)
14,O=C(CSc1nnc2ccccn12)Nc1nsc(-c2ccccc2)n1,0 (inactive)
15,O=C(Nc1nc(=O)c2ccccc2s1)c1ccc(F)cc1,1 (active)
16,CCOc1ccc(C2=NNC(c3cccs3)=Nc3ccc(OC)cc32)cc1,0 (inactive)
17,Cc1sc2ncnc(SCc3ccco3)c2c1C,0 (inactive)
18,CC1=NN(c2ccccc2)C(=O)C1C(=O)c1ccc(Cl)cc1 (configuration not stated),0.5 (inactive)
19,O=C(CSc1nc(-c2ccccc2)cc(C(F)(F)F)n1)NCCN1CCOCC1,0 (inactive)
20,Cc1cccc(OCCn2c(=S)[nH]c3ccccc32)c1,0 (inactive)
21,CCc1c(C)nc(SCC(=O)N2CCc3ccccc32)[nH]c1=O,3 (inactive)
